According to ChEMBL document CHEMBL4296182, “CO-ADD screening of NIH NCI Diversity Set V”:
Measured potencies and affinities stand elsewhere.

Each compound was assayed on Candida albicans. Details: 20 µM.

Structure (SMILES)	Inhibition [%]
CCOC(=O)N1C/C(=C\c2ccccc2)C(=O)/C(=C/c2ccccc2)C1	6.37
COc1cc(-c2ccc(Nc3ccccc3C(=O)O)c(OC)c2)ccc1Nc1ccccc1C(=O)O	-0.13
COC1OC2COC(c3ccccc3)OC2C(=O)C1NC(=O)c1ccccc1 (stereo unspecified)	2.12
NC(=O)Nc1ccc(Nc2ccccc2)cc1	0.18
CCOC(=O)c1c(C)nc(C)c(C(=O)OCC)c1-c1cccnc1	0.35
COC(=O)c1cc(C)c(C)cc1NC1OC(CO)C(O)C1O (stereo unspecified)	6.05
CN(C)C(=S)/N=c1\ssc(=S)n1Cc1ccco1	2.24
O=C(O)/C=C\c1cc2c(cc1[N+](=O)[O-])OCO2	3.76
CSC(=N)NS(=O)(=O)c1ccc(NC(C)=O)cc1	0.03
COc1cc(NC(C)=O)c2ncccc2c1NC(C)=O	5.47
CSc1nc(O)nnc1Sc1ccccc1	13.4
NC(=S)N/N=C/c1cc(-c2cccc(N)c2)ccn1	1.87
CC1(c2ccc3ccccc3c2)CCC(=O)O1 (stereo unspecified)	2.15
CC1=C(O)C(=O)C(c2c(C)cc(C)c(Br)c2C)=C(O)C1=O	19.7
C(=C\CSc1ccccn1)/CSc1ccccn1	2.49
Clc1nc(Oc2ccccc2)nc(-c2cn(-c3ccccc3)c3ccccc23)n1	-0.88
COC(=O)C1=CC(=O)N2CCN=C2S1	3.42
COC(=O)C1=C(C)NC(C)=C(C(=O)OC)C(N2C(=O)CCC2=O)C1 (stereo unspecified)	2.3
O=S(=O)(O)c1ccc(/N=N/c2ccccc2)cc1	2.54
CC(C)CNC(=O)/C=C\C(=O)O	3.69
CSc1nc(O)cc(Cl)n1	2.04
